Sampled rows, rich in hits. Any-hit rate of the full collection: about 2.5%.
Granule exo inh = blocks lytic granule exocytosis | actives 0.66% (n = 360,000) | inhibition, % at 10 µM | TALL-104 LAMP-1 surface exposure, flow cytometry; cells stimulated with thapsigargin and PMA;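 active means inhibition above about 55%, limit read from the data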
rCAG binder = r(CAG) repeat RNA binding; inhibition, % at 3 µM; TO-PRO-1 dye displacement fluorescence; actives 1.3% (n = 370,000); AID 651821;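 active means inhibition above the plate cutoff, the mean of all test compounds on that plate plus 3 SD, cut at about 35% in these data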;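 further: 0% = DMSO alone and 100% = 100 µM mitoxantrone as full dye displacement; higher means more dye released from RNA so lower well fluorescence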
PG9 Ab binder = PG9 antibody binding by small molecule; TR-FRET gp120-PG9 antibody binding; inhibition, % at 6.7 µM; actives 0.43% (n = 360,000); in the data active means inhibition above about 8.5%
ABCB6 inh 2 = blocks the human ABCB6 transporter; Q9NP58; actives 0.19% (n = 360,000); AID 602162; K562-ABCB6 porphyrin accumulation, flow cytometry, 1 h; stronger effect = lower value; fluorescence ratio to DMSO, % at 10 µM;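 active means fluorescence ratio to DMSO below 75%, the collection mean minus 3 SD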;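 further: signal is porphyrin accumulated inside mitochondria; 100% equals median channel fluorescence of DMSO control wells; lower ratio means ABCB6 inhibition with less porphyrin fluorescence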
Target sequence (Q9NP58 whole entry, looked up): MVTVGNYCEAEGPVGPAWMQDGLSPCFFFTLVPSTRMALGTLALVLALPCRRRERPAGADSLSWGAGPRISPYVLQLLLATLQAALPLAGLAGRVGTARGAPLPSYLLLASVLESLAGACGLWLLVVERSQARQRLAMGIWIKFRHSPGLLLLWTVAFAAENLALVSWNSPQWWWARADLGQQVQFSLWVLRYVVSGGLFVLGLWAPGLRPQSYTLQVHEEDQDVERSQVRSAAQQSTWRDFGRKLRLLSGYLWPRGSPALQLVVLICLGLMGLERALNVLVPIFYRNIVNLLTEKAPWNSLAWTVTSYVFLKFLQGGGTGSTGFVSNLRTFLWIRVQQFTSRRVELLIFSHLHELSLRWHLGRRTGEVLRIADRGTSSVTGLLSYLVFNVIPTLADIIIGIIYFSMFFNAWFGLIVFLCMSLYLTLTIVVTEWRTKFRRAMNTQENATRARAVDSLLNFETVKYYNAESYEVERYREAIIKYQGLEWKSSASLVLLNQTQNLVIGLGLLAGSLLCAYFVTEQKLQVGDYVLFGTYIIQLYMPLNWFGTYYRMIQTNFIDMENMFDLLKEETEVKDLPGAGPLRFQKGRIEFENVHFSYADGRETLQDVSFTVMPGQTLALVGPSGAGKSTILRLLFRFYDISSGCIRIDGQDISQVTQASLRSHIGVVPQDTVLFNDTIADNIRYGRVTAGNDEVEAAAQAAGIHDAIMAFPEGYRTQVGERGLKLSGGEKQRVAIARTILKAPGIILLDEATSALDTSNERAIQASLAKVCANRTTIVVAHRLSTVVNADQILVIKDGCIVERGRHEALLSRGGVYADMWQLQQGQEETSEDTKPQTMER
Granule exo CP1 = lytic granule exocytosis inhibition. shares compounds with Granule exo inh. AID 651954. inhibition, % at 10 µM. TALL-104 cells, LAMP-1 externalization, flow cytometry; stimulated with PMA plus thapsigargin. actives 11% (n = 1,500); in the data active means inhibition above about 60%;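 further: 0% = stimulated vehicle wells and 100% = unstimulated wells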
* marks the source's active call; other numbers are inactive results; i = inactive; · = no result given.

SMILES | Granule exo inh | rCAG binder | PG9 Ab binder | ABCB6 inh 2 | Granule exo CP1
c1ccc(CNc2nc(NCC3CC3)nc3cc(-c4ccccc4)sc23)cc1 | 71.1* | 7.7 | 0.0 | 94.0 | 94.6*
Cc1cc(N(C)Cc2ccccc2)nc2cc(O)ccc12 | -11.8 | 2.5 | 0.0 | 98.0 | ·
CCOC(=O)[C@]12CCCCC/C=C\1N(Cc1ccc(OC)cc1)C(=O)[C@H]2CC(=O)NCc1cccs1 | · | 0.8 | · | · | ·
COc1cccc(OC)c1OCCN1CCN(C(c2ccccc2)c2ccccc2)CC1 | 62.2* | -9.1 | -2.0 | 90.0 | -9.9
COc1ccccc1Nc1c2ccccc2nc2ccccc12 | 81.7* | 2.9 | -2.7 | 97.0 | 38.3
c1ccc(C(NCCNC(c2ccccc2)c2ccccc2)c2ccccc2)cc1 | 80.2* | -0.4 | -0.4 | 101.0 | 2.6
COc1ccccc1-c1cc(C(F)(F)F)nc(S(=O)(=O)CCCC(=O)N2CCCCC2C)n1 (configuration not stated) | 64.4* | -6.6 | 0.4 | 92.0 | 4.0
CCOc1cc(CNCCO)cc(Br)c1OCc1ccc(Cl)cc1 | 63.3* | 10.1 | 0.3 | 94.0 | -6.2
COC(=O)c1ccc(OCC(O)CN2CCc3cc(OC)c(OC)cc3C2c2ccccc2)cc1 (configuration not stated) | 73.5* | -0.2 | -0.3 | 88.0 | -12.1
COc1ccc(C(=O)N2CCC2(C)C(=O)O)cc1F (configuration not stated) | -2.9 | 0.7 | -2.2 | 96.0 | ·
CCCCc1ccc(NC(=O)CSc2nc(=O)n(CCN(CC)CC)c3c2CCCC3)cc1 | 81.7* | -7.0 | 0.2 | 100.0 | -1.6
O=[N+]([O-])c1cccc(C2(O)COc3ccccc3O2)c1 (configuration not stated) | -4.4 | -0.3 | -3.2 | 99.0 | ·
COc1ccc(N(CC(=O)NCCSCc2cccc(Cl)c2)S(C)(=O)=O)cc1Cl | 59.8* | -3.3 | -1.5 | 99.0 | -9.7
CCOC(=O)N1CCN(C(=O)C[C@H]2C[C@@]3(C(=O)OC)C(=C[C@H](C4CCCC4)O[C@@H]3C)N(Cc3cccc4ccccc34)C2=O)CC1 | · | 7.6 | · | · | ·
O=C(c1cc(COc2c(F)cccc2F)on1)N1CCC(c2ccncc2)CC1 | 86.3* | -6.6 | 0.1 | 96.0 | -14.6
Oc1c(Cl)cc(Cl)c2cccnc12 | 3.4 | 5.6 | -1.2 | 106.0 | ·
CC(=O)c1c(C)n(-c2cccc(Cl)c2)c2ccc(O)cc12 | 80.7* | 0.1 | 1.0 | 86.0 | -1.7
Oc1cc(OCc2ccccc2)ccc1-c1[nH]ncc1-c1ccccc1 | 100.1* | 8.1 | -0.1 | 102.0 | 16.1
O=C(O)Cc1ccc(-c2ccccc2-c2ccccc2)cc1 | 1.1 | 14.4 | 0.1 | 93.0 | ·
c1ccc(COc2ccc(-c3cc4nc(NCCN5CCOCC5)ccn4n3)cc2)cc1 | 61.4* | 6.0 | -1.4 | 94.0 | 15.1
O=C(Nc1ccc(Cl)cc1)c1cc(S(=O)(=O)Nc2ccccn2)ccc1Cl | -19.2 | 15.0 | -1.4 | 97.0 | ·
COCCNc1nc(NCc2cccc(OC)c2)c2sc(-c3ccccc3)cc2n1 | 76.0* | 4.5 | -1.7 | 96.0 | 99.5*
COc1ccc(Cl)cc1Nc1cc(C)nc2ccccc12 | 76.1* | 0.2 | -2.5 | 96.0 | -3.7
Cc1cccc(S(=O)(=O)NC(=O)C2(C)CCN2C(=O)C2(c3ccc(Cl)cc3)CC2)c1 (configuration not stated) | 2.8 | 31.7 | -0.3 | 89.0 | ·
CN1CCN(NC(=O)c2cc(-c3ccccn3)nc3ccccc23)CC1 | 4.1 | -1.1 | 1.0 | 95.0 | ·
SMILES | Granule exo inh | rCAG binder | PG9 Ab binder | ABCB6 inh 2 | Granule exo CP1
CCN(CC)CCCN(C(=O)c1cccc(C)c1)c1nc(-c2ccc(OC)cc2)cs1 | 41.6 | -2.3 | 1.4 | 99.0 | ·
COC(=O)c1cc2c(c3c4cc(C)ccc4n(S(=O)(=O)c4ccc(C)cc4)c13)C(=O)N(Cc1ccccc1OC)C2 | · | 12.2 | -1.1 | · | ·
Cc1cc(Cl)ccc1OC(C)C(=O)Nc1ccc(S(=O)(=O)N2CCOCC2)cc1 (configuration not stated) | 0.8 | 2.0 | -1.3 | 94.0 | ·
Cc1nc(C(=O)NCc2ccccc2)sc1C1(C)CC(c2cccc([N+](=O)[O-])c2)=NO1 (configuration not stated) | 59.1* | 4.4 | -1.1 | 96.0 | -5.0
CCCCN(Cc1ccccc1)C1CCN(Cc2ccccc2)CC1 | 68.4* | -8.7 | -1.3 | 101.0 | -11.9
COc1ccc(-n2c(-c3ccc(Br)cc3)c[n+]3c2SC(C)C3)cc1 (configuration not stated) | 2.6 | 6.1 | -0.3 | 95.0 | ·
COc1cc(C)ccc1OCc1cc(C(=O)N2CCC(c3ccc(F)cc3)C2)no1 (configuration not stated) | 76.7* | 4.1 | 0.8 | 97.0 | -2.7
O=S(=O)(c1ccc(Br)s1)N1CCN(c2ccc(F)cc2)CC1 | 66.1* | 3.4 | -0.6 | 82.0 | -13.2
Cc1c(C(=O)OCC(=O)Nc2cccc(S(N)(=O)=O)c2)oc2c1ccc1ccccc12 | 88.0* | 31.2 | -0.3 | 97.0 | 93.0*
COc1ccc(CNS(=O)(=O)c2cc3c4c(c2)C(C)C(=O)N4CCC3)cc1 (configuration not stated) | 3.5 | 2.8 | -0.2 | 100.0 | ·
CCOc1ccc2nc(C)cc(Nc3cccc([N+](=O)[O-])c3)c2c1 | 90.2* | 24.5 | -5.9 | 95.0 | 80.0*
CCn1c2ccccc2c2cc(/C=N/n3c(C)nnc3C)ccc21 | -1.3 | -6.4 | -1.1 | 98.0 | ·
COc1ccc2noc3c2c1C(=O)c1ccccc1-3 | 88.3* | i | -7.0 | 346.0 | 23.3
COc1cccc2c1C(=O)c1ccc3ccccc3c1C2=O | 61.4* | · | · | 96.0 | 78.0*
COc1ccc(Cl)cc1NC(=S)NC1CCCC1 | -21.8 | 0.3 | -1.4 | 99.0 | ·
Cc1c(C(=O)NCc2ccc(F)cc2)sc(=O)n1Cc1ccc(C(=O)c2ccccc2)cc1 | 0.0 | 6.8 | -0.7 | 102.0 | ·
O=c1oc2ccccc2c2c1nc(C(F)(F)F)n2-c1ccccc1 | 66.7* | 0.7 | 0.0 | 101.0 | -3.1
CCOc1ccc(-n2c(=O)c3c(C)c(C(=O)N(C)C)sc3n(CC(=O)Nc3ccccc3F)c2=O)cc1 | -1.4 | -0.8 | 1.9 | 93.0 | ·
Cc1ccccc1Cn1c(C)c(C(=O)NCc2ccc(Cl)c(Cl)c2)sc1=O | -1.1 | 2.3 | -0.3 | 100.0 | ·
CCCC(O)(c1ccc(CC)cc1)C(CN1CCOCC1)c1ccccc1 (configuration not stated) | 20.7 | -8.9 | -0.5 | 126.0 | ·
CC1(C(=O)Nc2cccc(OC(F)(F)F)c2)Cc2c(-c3ccc(C(N)=O)cc3)ccnc2O1 (configuration not stated) | 5.8 | 1.2 | -0.6 | 93.0 | ·
CCN(CC)CCCN(C(=O)c1ccc(Br)cc1)c1nc(-c2ccc(OC)cc2)cs1 | 62.7* | 2.0 | -1.2 | 103.0 | -8.9
Cc1cccc(C(=O)Nc2c(C#N)c(C)c(C)n2Cc2ccccc2)c1 | -1.1 | -1.8 | -2.4 | 106.0 | ·
Oc1ccc(Cl)cc1/C=C/c1ccc2cccc(O)c2n1 | 78.3* | 32.0 | -0.4 | 101.0 | -9.2
COc1ccc(N2C(=O)C3NN=C(C(=O)OCc4ccccc4)C3C2=O)cc1 (configuration not stated) | -0.1 | -1.8 | 0.1 | 98.0 | ·
COc1cc2c(cc1OC)C(CCc1ccccc1)=NCC2 | 62.7* | 2.3 | -0.1 | 102.0 | -11.9
CCc1ccc(/C=C2/Sc3ccccc3N(CC(=O)NCCCN3CCOCC3)C2=O)cc1 | 66.4* | -4.9 | 0.4 | 99.0 | 62.7*

Screening results as filed in PubChem BioAssay.
